# Rows were chosen to be rich in hits. Some 1.3% of all compounds tested hit in one or more screens of this group.
# PGC1a acetyl inh – PGC1a acetylation modulation, inhibitor mode; U2OS PGC1a acetylation, AlphaScreen anti-acetyl-lysine; with virally co-expressed GCN5 acetyltransferase; AID 651687; inhibition, % at 15.6 µM; 350,000 tested, 0.17% active;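 active means every replicate shows inhibition of at least 40%; inconclusive means mean inhibition at least 40% but some replicate below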;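 further: 0% = neutral control wells and 100% = positive control wells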
# Rce1 inhib – yeast Ras-converting enzyme inhibition | yeast membranes, quenched prenylated peptide cleavage fluorescence | 290,000 tested, 0.27% active | calls only;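 active means fall in fluorescence gain of 50% or more versus controls, with final raw signal at or below 3038400; inconclusive means same 50% fall but final raw signal above 3038400; inactive means fall in fluorescence gain under 50%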;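 further: plate controls were neutral control wells for no effect and wells lacking membranes for full effect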
# Target sequence (Q03530 whole entry, looked up): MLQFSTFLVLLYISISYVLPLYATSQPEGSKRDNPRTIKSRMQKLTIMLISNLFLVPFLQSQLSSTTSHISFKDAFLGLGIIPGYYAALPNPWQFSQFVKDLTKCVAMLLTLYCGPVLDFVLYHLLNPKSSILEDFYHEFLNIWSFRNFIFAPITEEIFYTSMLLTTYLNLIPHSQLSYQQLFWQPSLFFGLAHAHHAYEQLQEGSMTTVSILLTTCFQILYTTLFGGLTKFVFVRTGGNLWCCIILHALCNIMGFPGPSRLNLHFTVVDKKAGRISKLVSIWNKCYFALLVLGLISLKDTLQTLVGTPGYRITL
# AI-2 QS modul – modulators of Vibrio harveyi AI-2 quorum sensing system; 300,000 tested, 0.4% active; Vibrio harveyi JMH597 AI-2 luminescence/OD600 ratio, 9 h; hits give low values; strain lacks LuxN and CqsS sensors; 0 = neutral-control median; activity change, % at 7.5 µM; in the data active means activity change below about -75%, passing the limit was not always enough; inconclusive means no clear call, values can overlap the other calls;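 further: luminescence divided by OD600 gain over 9 h not by final OD600 alone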
# Statin myotox sup – suppression of simvastatin myotoxicity. rescue of ATP level, % at 7.49 µM. 330,000 tested, 0.78% active. C2C12 myotubes + simvastatin, ATP luminescence, 48 h; scaled: DMSO 0, geranylgeraniol control 100;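 active means mean ATP rescue above about 67%, or every replicate alone reaching that limit, limit read from the data, passing the limit was not always enough; inconclusive means no clear call, values can overlap the other calls; inactive means mean under the limit and some replicate under it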;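 further: myotubes were challenged with 10 µM simvastatin during compound exposure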
# HIF activator – HIF pathway transcriptional activation. U2OS HRE-luciferase reporter, luminescence; normalized: DMSO 0%, desferrioxamine 100%. 300,000 tested, 0.32% active. activation, % at 7.5 µM (by protocol);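 active means mean activation of at least 10% of the iron chelator positive control signal, with at least half of replicates also reaching 10%; inconclusive means mean and replicate majority disagree about reaching 10%; inactive means mean and most replicates under 10%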
# Starred values were filed as active, the others as inactive; i = inactive; ? = inconclusive; / = not tested or not shown; + = active, no number.
SMILES,PGC1a acetyl inh,Rce1 inhib,AI-2 QS modul,Statin myotox sup,HIF activator
CCOC(=O)c1sc(=S)n(-c2ccccc2)c1N,46,i,20,7,0
O=S(=O)(c1ccc(NC(=S)NCc2ccco2)cc1)N1CCCCC1,-5,i,-88*,-4,/
COc1ccc2[nH]cc(C(=O)CNc3nc(C)cs3)c2c1,10,i,19,125*,1
CCCCC(=O)/C=C/n1c(=S)oc2ccccc21,-1,i,-90*,11,5
Cc1ccc(NC(=O)CC2COc3ccccc3O2)cc1 (configuration not stated),21,i,-6,113*,-31
Cc1ccc2[nH]c3c(=O)n(CC(=O)NCCCN(C)Cc4ccccc4)ncc3c2c1,1,i,19,2,66*
CC(=O)Nc1ccc(S(=O)(=O)NNC(=O)c2cc3c4ccccc4n(C)c3s2)cc1,-9,i,21,193*,0
O=C(Nc1ccc(F)cc1)N[C@H]1CC[C@@H](CCn2cc(-c3ccccc3F)nn2)O[C@H]1CO,6,/,/,1,/
CCCNC(=O)Nc1ccc2c(c1)C(=O)N(C)C[C@@H](OC)[C@H](C)CN(C(=O)c1ccccc1F)[C@@H](C)CO2,4,/,/,-9,/
CCOC(=O)/C(=C\c1cccnc1)C(=O)c1cc(C(C)=O)c(Nc2ccccc2)s1,84*,i,50,-150,0
O=C(c1cccnc1)N1CCCCN2[C@H](CO)[C@@H](c3ccc(C#Cc4ccccc4)cc3)[C@H]2C1,0,/,/,/,/
Cc1ccc2nc(SCC(=O)N(CC(C)C)c3c(N)n(CC(C)C)c(=O)[nH]c3=O)[nH]c2c1,14,i,11,101*,0
O=C(NC1CC1)C1CCN(C2CCN(Cc3ccccc3C(F)(F)F)CC2)CC1,-13,i,25,83*,0
CC(=O)Cn1c(=O)c2c(nc3n2CCCN3Cc2ccccc2)n(C)c1=O,5,i,9,-3,35*
CCCNC(=O)C[C@H]1CC[C@H]2[C@H](COc3ccc(NC(=O)c4cc(C)on4)cc3C(=O)N2C)O1,0,/,/,19,/
COc1ccc(C2=NS(=O)(=O)N(C)C(C(=O)NC3CCCC3)=C2)cc1OC,-16,i,17,-1,0
COc1ccc2cc([C@H](C)C(=O)O)ccc2c1,2,i,6,4,0
CC(=O)Nc1ccc(C(=O)Nc2ccc(S(=O)(=O)NCC3CCCO3)cc2)cc1 (configuration not stated),-4,i,16,-1,0
COc1ccc(-c2[nH]ncc2CN(C)C(C)c2ccon2)cc1F (configuration not stated),80*,i,9,-19,0
Cc1ccc(S(=O)(=O)N[C@@H]2CC[C@H](CCn3cc(C4CCCC4)nn3)O[C@@H]2CO)cc1,-13,/,/,/,/
CC(C)Oc1ccc(C(=O)NCc2ccco2)cc1,6,i,20,127*,2
CCn1c(N2CCC(Cc3ccccc3)CC2)nc2c1c(=O)[nH]c(=O)n2C,6,i,26,/,17*
CCOC(=O)c1c(N)c(C#N)c2n1CCCC2,-6,i,1,113*,0
O=C(NCc1ccccc1)C1CCC(CNS(=O)(=O)c2cccs2)CC1 (configuration not stated),2,i,20,97*,-1
OCCNCc1cccc(-c2ccccc2)c1O,3,/,/,100*,/
Nc1nnc(-c2ccccc2Cl)s1,-9,i,12,/,0
CCCC(=O)Nc1ccc2c(c1)OC[C@@H](C)N(C(=O)CN(C)C)C[C@H](C)[C@@H](OC)CN(C)C2=O,5,/,/,13,/
C[C@H](CO)N1C[C@H](C)[C@H](CN(C)C(=O)Nc2cccc3ccccc23)Oc2ccc(NS(=O)(=O)c3cccs3)cc2CC1=O,-1,/,/,12,/
Cn1c2c(c(=O)n(C)c1=O)[C@@]1(C(=O)Nc3ccccc31)C(C#N)=C(N)O2,/,i,-92*,/,0
